We go through 40 compounds from ChEMBL document CHEMBL3988442, “University of Dundee, Small-Polar-MMV Screening Library” (2021).

The structures appear in SMILES notation.

The target of this experiment is AMP-activated protein kinase, AMPK (Homo sapiens) (UniProt P54646+O43741+P54619+Q9UGJ0+Q9Y478+Q13131+Q9UGI9). Description: AMP-dependent Kinase enzyme assay. An in vitro enzyme assay that detects ADP turnover that is directly proportional to AMPK activity. This uses naive AMPK that is activated during the assay with MK-8722. The format is functional. The arrangement: scale not given: direction of the effect not stated beside the values. To be noted: 30 µM.
Consider `CC(C)N(C)S(=O)(=O)c1ccc2c(c1)CCN(C(=O)c1cccnn1)C2`, for which the Percent Effect is -25.3%.
The result for `O=C(c1c(F)cccc1F)N1CCC[C@@H]1Cn1c(=O)oc2ccccc21` reads 23.1%.
Regarding `CN1CCC(Cc2cnc(CNC(=O)Cc3cccc(F)c3)cn2)CC1`, the Percent Effect was determined as 3.91%.
Turning to `Cc1c(C(=O)NC2CCCOC2)nnn1-c1ccc(Cl)cc1F` (stereo not given), the Percent Effect was 0.0565%.
`CC(=O)Nc1ccc(-c2ccccc2NC(=O)CN)cc1`: the Percent Effect stood at 17.8%.
For `CCCS(=O)(=O)N1CCCN(CCCOC)CC1`, the Percent Effect turned out to be 11.7%.
Regarding `CC(C)(C)c1ccc(C(=O)C2CCCN(C(=O)CNS(C)(=O)=O)C2)cc1` (stereo not given), the Percent Effect is 0.896%.
In the case of `CC(C)(C)CN(CCC#N)C(=O)c1cccc(CC#N)c1`, the Percent Effect came to 4.84%.
With `Cc1ncn(CCNC(=O)Nc2ccccc2)c(=O)c1C`, the Percent Effect is -8.41%.
`COc1cccc(Cn2ncnc2CCC(C)N2CCN(C)CC2)c1` (stereo not given): the Percent Effect was -1.98%.
Take `CC(C)c1nnc(CN2CCCc3ccc(S(N)(=O)=O)cc32)o1`: the Percent Effect stood at 0.503%.
Turning to `O=C(NCc1ccc(-n2cncn2)nc1)c1cc[nH]n1`, the Percent Effect is 2.82%.
Turning to `Cc1ccccc1SCC(=O)Nn1cnnc1`, the Percent Effect turned out to be 3.33%.
On to `CC(C)(O)CCc1cccc(C(=O)NCc2nccs2)c1`, for which the Percent Effect was 0.5%.
With `CC(C)C(NC(=O)NCc1cccnc1N(C)C)c1cccs1` (stereo not given), the Percent Effect came out at 0.836%.
Regarding `Cc1cc(CN(C)C(C(=O)O)c2ccc(C(C)(C)C)cc2)on1` (stereo not given), the Percent Effect was 8.61%.
For `COCCC(=O)NCc1ccc(-c2ncncc2C(=O)N(C)C)cc1`, the Percent Effect is -7.24%.
To `O=C(NCC(F)(F)F)c1ccc(-n2cncn2)nn1` belongs -2.06%; to `O=C(NCc1nnc2n1CCC2)c1cn(-c2cccc(Br)c2)nn1`, 2.86%.
To `Cc1ccccc1CNC(=O)CNc1ccc(OC2CCOC2)cc1` (stereo not given) belongs 10.2%.
Take `Cc1ocnc1C(=O)N1CC[C@@]2(O)CCN(C(=O)N3CCCC3)C[C@H]2C1`: the Percent Effect was determined as 6.59%.
`CC(CC(=O)c1ccco1)NC(=O)c1ccon1` (stereo not given): the Percent Effect was 9.56%.
For the compound `COc1ccccc1CC(C)CC(=O)N(C)Cc1cc(C)on1` (stereo not given), the Percent Effect was found to be 3.99%.
Take `CCn1cc(CN2CCC(c3ncc(Cl)cc3S(C)(=O)=O)CC2)c(C)n1`: the Percent Effect stood at 4.95%.
As to `Cc1nc(C)c(COc2ccc(S(=O)(=O)N(C)C)cc2)s1`, the Percent Effect is 4.6%.
The result for `COC(=O)c1ccoc1CN(C)CC(=O)NC1CCS(=O)(=O)C1` (stereo not given) reads -0.853%.
As to `CCN(CC)C1CCN(C(=O)Nc2cc(F)c(OC)c(F)c2)C1` (stereo not given), the Percent Effect was -3.29%.
Regarding `NC(=O)C(NC1CCN(Cc2ccc(F)cc2)CC1)c1ccccc1` (stereo not given), the Percent Effect is -4.88%.
With `CC(C)c1cc(NC(=O)Cn2cnc3ccccc3c2=O)[nH]n1`, the Percent Effect came out at 6.52%.
In the case of `CC(NC(=O)N1CCCN(CC(F)F)CC1)c1ccco1` (stereo not given), the Percent Effect is -1.66%.
The result for `CNc1cc2c(nn1)CCN(C(=O)c1ccccc1-n1cccn1)C2` reads -15.3%; that for `CCN(Cc1cccnc1)C1CCN(c2ccccc2)C1=O` (stereo not given), -2.42%; that for `NC(=O)c1cc2c(nc1CC1CCCCO1)CCC2` (stereo not given), -4.87%.
The result for `COc1ccc(NC(=O)N2CCCC(CO)C2)c(C)c1` (stereo not given) reads -4.81%.
Regarding `CCN(Cc1ccoc1)c1ncc(S(N)(=O)=O)s1`, the Percent Effect is -1.73%.
For `Cc1nnc(CN(C)CC(=O)NCCc2ccc(F)cc2)n1C`, the Percent Effect was found to be 5.73%.
For `Cc1cc(C)n(CCCN(C)c2cc(C3CC3)ncn2)n1`, the Percent Effect was determined as 6.65%.
Turning to `Cc1ncc(CNC(CCO)C2CCCCC2)s1` (stereo not given), the Percent Effect stood at 4.05%.
To `COc1ccc(CCCN(C)C(=O)c2cc(C(C)=O)c[nH]2)cc1OC` belongs -2.16%.
As for `Cc1ccc(S(C)(=O)=O)cc1NCC(=O)NCCC1=CCCCC1`, the Percent Effect amounted to 0.0953%.
